Assay results as given in PubChem BioAssay AID1851 (National Center for Advancing Translational Sciences (NCATS), 2009).
Several values for one entry are separate records, joined by “and”; a condition that tells them apart may be missing. Equal entries are not always repeated. The campaign covered roughly 16,000 compounds. About 2,600 (16%) were called active. Not shown: some 20% with an inconclusive outcome. The call rests on the fitted dose curve; in most records, active means well fitted curve in the direction sought with a large enough effect; inconclusive means small, poorly fitted or top-dose-only effect, or effect the other way; inactive means no such curve, though single readings can be large or run the other way. A selection follows.

Target: Cytochrome P450 2D6 (Homo sapiens) (UniProt P10635)
Assay: Cytochrome panel assay with activity outcomes
Details: recombinant CYP, pro-luciferin dealkylation, luminescence, p450-cyp2d6; series mostly up to 57.1 µM; activity, negative = inhibition: at the top concentration
On the % scale 0 is the no-effect control and ±100 the full control effect.

Sequence of Cytochrome P450 2D6 (Homo sapiens) (P10635 whole entry, looked up): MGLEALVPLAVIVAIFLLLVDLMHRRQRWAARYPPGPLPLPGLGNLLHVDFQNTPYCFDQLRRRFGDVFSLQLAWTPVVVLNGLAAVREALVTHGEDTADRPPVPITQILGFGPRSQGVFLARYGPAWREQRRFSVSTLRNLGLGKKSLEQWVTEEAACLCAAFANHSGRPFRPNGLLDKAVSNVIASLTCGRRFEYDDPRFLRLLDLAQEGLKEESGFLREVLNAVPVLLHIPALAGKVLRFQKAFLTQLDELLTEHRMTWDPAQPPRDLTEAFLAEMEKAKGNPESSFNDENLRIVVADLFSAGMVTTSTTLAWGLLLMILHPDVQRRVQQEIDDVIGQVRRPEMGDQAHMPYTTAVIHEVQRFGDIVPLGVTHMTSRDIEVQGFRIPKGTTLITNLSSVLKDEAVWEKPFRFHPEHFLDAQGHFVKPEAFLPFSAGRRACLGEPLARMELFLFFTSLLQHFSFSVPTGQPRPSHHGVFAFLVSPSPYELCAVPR

Structure (SMILES)	activity, negative = inhibition	AC50
O=C(NCCCN1CCN(C2CCCCC2)CC1)Nc1ccccc1C(F)(F)F		5.01 µM (active)
CCC(=O)NNC(=O)CCC(=O)Nc1ccccc1	18% (inactive)	
CO[C@H]1COC(=O)[C@H](C)COC(=O)[C@@H](Cc2ccccc2)NC(=O)C/C=C\[C@H]1C	3.3% [at 11.4 µM] (inactive)	
CC(=O)Nc1ccc(-c2cc(C(=O)O)c3cc4ccccc4cc3n2)cc1	-6.98% [at 11.4 µM] (inactive)	
CCC(C)(C)c1ccc(Oc2cccc(C(=O)O)c2)cc1	13.3% [at 11.4 µM] (inactive)	
CCOc1ccc(-n2c(SCC(=O)Nc3ccc(OC)cc3OC)nc3c(c2=O)SCC3)cc1		2.24 µM (active)
OC[C@@H](O)[C@@H](O)[C@@H](O)[C@@H](O)c1nc2ccc(Cl)cc2[nH]1	19.4% [at 11.4 µM] (inactive)	
CCCCC(=O)Nc1nnc(SCC(=O)NC2CCCC2)s1	8.09% (inactive)	
Cc1ccc(-n2ncc3c(=O)n(CC(=O)NCC4CCCO4)cnc32)cc1 (stereo unspecified)	-2.25% (inactive)	
C[N+]1(C)CCO[C@](O)(c2ccccc2)C1	0.284% [at 11.4 µM] (inactive)	
COC(=O)N1CCC[C@@]2(CCN(C(=O)Nc3ccc(OC)cc3)C2)C1	-5.4% (inactive)	
c1ccc(C(c2ccccc2)N2CC3(CCNCC3)C2)cc1		2.51 µM (active)
CCC(C)NC(=O)c1cnn2c(C)c3c(nc12)CCCC3 (stereo unspecified)	-19.4% (inactive)	
NC(=NCc1ccccc1)NC(=O)c1nc(Cl)c(N)nc1N		15.8 µM (active) and 5.01 µM (active)
COc1cc(/C=N/NC(=O)c2cccc([N+](=O)[O-])c2)ccc1OCc1ccc(C)cc1	-1.87% (inactive)	
C=CCN1CCc2c(cc(O)c(O)c2Cl)[C@H](c2ccccc2)C1		25.1 µM (active)
CC(C)[C@H]1C(=O)C(C(N)=O)=C(O)[C@]2(O)C(=O)C3=C(O)c4c(O)ccc(N(C)C)c4C[C@H]3C[C@@H]12	-0.683% (inactive)	
O=c1c(-c2cc(F)cc(F)c2)nc2cncnc2n1Cc1ccccc1Cl	-8.97% (inactive)	
CC1CCCC(NC(=O)c2n[nH]c(=O)c3ccccc23)C1C (stereo unspecified)	-6.47% (inactive)	
CNc1ncnc2ccc(-c3cccc(OC)c3)cc12		15.8 µM (active)
Cc1cc(CNC(=O)[C@H]2C[C@@H]2[C@H](NP(=O)(c2ccccc2)c2ccccc2)c2ccccc2)nn1C	0.567% (inactive)	

Structure (SMILES)	activity, negative = inhibition	AC50
CC1(C)CC2(CC(c3cccs3)c3cc(Cl)c(O)cc3O2)NC(=S)N1 (stereo unspecified)	-28.9% (inactive)	
ClC(Cl)(Cl)C(N1CCN(c2ccccc2)CC1)N1CCN(c2ccccc2)CC1	4.26% [at 11.4 µM] (inactive)	
CC1(C)O[C@H]2[C@@H](O1)[C@@H](On1nnc3ccc(Cl)cc31)O[C@@H]2[C@@H]1COC(C)(C)O1	-7.25% [at 11.4 µM] (inactive)	
CCOC(=O)c1ccc(Nc2nc(C(=O)OCC)nc3ccccc23)cc1		3.98 µM (active)
COc1ccc(NC(=O)CCNS(=O)(=O)c2ccc3c(c2)c(=O)n(C)c(=O)n3C)cc1	1.38% (inactive)	
O=C(N/N=C/C1CCCCC1)c1ccccn1	-25.7% (inactive)	
NC([N-]/N=C/c1ccccn1)=[S]=[Fe].O=S(=O)(O)O	8.09% [at 11.4 µM] (inactive)	
C=CC(=O)NC(NC(=O)C=C)c1ccc(Br)cc1	11% (inactive)	
C/C(CCC(=O)OC[C@@H]1O[C@H](C#Cc2ccccc2)C=C[C@@H]1Oc1ccc(C)cc1)=N/O[C@@H](C)c1cn([C@H](CO)Cc2ccccc2)nn1	-5.83% [at 11.4 µM] (inactive) and -8.36% [at 11.4 µM] (inactive)	
CC(=O)[C@@H](C)CCO[C@@]1(C)OCC[C@@H]1C	0.323% [at 11.4 µM] (inactive)	
O=C(O)/C=C/C(=O)Nc1ccc(F)cc1F	22.9% (inactive)	
COc1ccc(OC)c(-c2cc(C(=O)O)c3cc4ccccc4cc3n2)c1		3.98 µM (active)
CN1CCN(c2nc(-c3ccccc3)cc(C(F)(F)F)n2)CC1		17.8 µM (active)
COCCCNC(=O)CN(c1ccc(OC)cc1)S(=O)(=O)c1ccc(NC(C)=O)cc1	-0.214% (inactive)	
Cc1ccc(C)n1NC(=O)c1ccccc1	-10.9% (inactive)	
CN1CCN(NC(=O)CN2C(=O)/C(=C/c3c(Cl)cccc3Cl)SC2=S)CC1	-9.02% (inactive)	
Cc1ccc(/C=C/c2ccc(=O)n(Cc3ccc(Cl)cc3Cl)n2)cc1	7.32% (inactive)	
Cn1c(=O)c2c(ncn2CCO)n(C)c1=O	-0.742% [at 25.6 µM] (inactive)	
COc1cccc(-c2cncnc2NCc2ccc(OC)cc2OC)c1		7.94 µM (active)
C[C@H](O/N=C1/[C@H]2O[C@@H]2[C@@H](O)[C@H]2[C@H]1CCn1c(=O)n(-c3ccccc3)c(=O)n12)c1cn([C@H](CO)Cc2ccccc2)nn1	-8.19% [at 11.4 µM] (inactive) and 10.1% [at 11.4 µM] (inactive)	
Cc1ccc2[nH]c(-c3ccccc3)c(CN(C)C)c(=O)c2c1		0.0316 µM (active)

Structure (SMILES)	activity, negative = inhibition	AC50
CO[C@@H]1COC(=O)C/C=C\[C@@H](C)COC(=O)[C@H](Cc2ccccc2)NC(=O)C/C=C\[C@H]1C	-17% [at 11.4 µM] (inactive)	
Cc1cc(C)cc(-n2nnnc2SCC(=O)Nc2nc(-c3ccc(F)cc3)cs2)c1	-3.64% (inactive)	
c1c[nH]c(CN2CCOCC2)n1	-10.1% [at 11.4 µM] (inactive)	
O=C(O)c1ccccc1/C=N\N=C1c2ccccc2-c2ccccc21	16.6% [at 11.4 µM] (inactive)	
Cc1c(NC(=O)Cn2ccc([N+](=O)[O-])n2)c(=O)n(-c2ccccc2)n1C	23.1% (inactive)	
Oc1c(Cl)cc(C(c2cc(Cl)c(O)c(Cl)c2)C(c2cc(Cl)c(O)c(Cl)c2)c2cc(Cl)c(O)c(Cl)c2)cc1Cl	-3.64% [at 11.4 µM] (inactive)	
CN1CCN(c2ncc3nc(-c4cc(F)cc(F)c4)c(=O)n(Cc4cccs4)c3n2)CC1	-0.882% (inactive)	
Cc1ccc([C@@]2(C)CC/C(=N/N=C3\CC[C@](C)(c4ccc(C)c(C)c4)c4cc(C)c(C)cc43)c3cc(C)c(C)cc32)cc1C	-2.73% [at 11.4 µM] (inactive)	
O=c1[nH]c(=S)[nH]c(-c2ccccc2)c1Cc1c(O)ccc2ccccc12	-6.41% [at 11.4 µM] (inactive)	
COc1cc(C(=O)NCCC(C)C)c([N+](=O)[O-])cc1OC	11.9% (inactive)	
CCc1c(C)c(C#N)c2nc3ccccc3n2c1N1CCN(c2cc(C)ccn2)CC1	-6.92% (inactive)	
CC(C)Oc1ccc2ccccc2c1C=O	-4.59% (inactive)	
CC(C)(C)OC(=O)[C@H]([C@@H]1N[C@@H](C(=O)O)C(C)(C)S1)N1C(=O)c2ccccc2C1=O	13.9% [at 11.4 µM] (inactive)	
CCOc1cccc(/C(O)=C2/C(=O)C(=O)N(Cc3ccco3)C2c2ccncc2)c1 (stereo unspecified)	-8.05% (inactive)	
O=c1oc2cc(N=Cc3ccc4c(c3)OCO4)ccc2c2ccccc12	4.96% [at 11.4 µM] (inactive)	
Cc1ccc(OCCOCCn2ccnc2)c(Br)c1		1 µM (active)
Cc1ccc(/C=C/C(=O)NC(=S)Nc2ccccc2C(=O)NC2CCCCC2)cc1	-17.6% (inactive)	
CC(C)CO/N=C1/[C@H]2O[C@@H]2[C@@H](O)[C@H]2[C@H]1CCn1c(=O)n(C)c(=O)n12	1.5% [at 11.4 µM] (inactive)	
CCOC(=O)N1CCN(C(=O)c2ccc(NC(C)=O)cc2)CC1	6.16% (inactive)	
